Where “and” joins values, the source holds several entries; their conditions need not be identical. Identical values can stand only once. Inconclusive results are not listed. Where a structure was tested more than once in an assay, its records may differ in their call. Calls of active or inactive are those of the source. Calls come from the whole dose curve.
Assay: Primary qHTS to identify inhibitors of SARS-CoV-2 cell entry (AID 1645846); note: nearly all actives have a fitted effect of over 45% in size
Conditions: SARS-CoV-2 pseudovirus cell entry assay, luminescence; activity change, negative = inhibition: at 57.1 µM (top of the series) unless noted; series mostly up to 57.1 µM
Procedure, shortened: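 Luminescence readout (Bright-Glo luciferase) 48 h after pseudoparticle addition. HEK293-ACE2 cells, 1500/well; compound pre-incubation 1 h; Normalized to spike PP and bald PP.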
In the case of COc1cc2c(cc1O)CC[C@@H]1[C@@H]2CC[C@]2(C)[C@@H](O)CC[C@@H]12, the activity change, negative = inhibition is reported as -26.7%. In the case of CCN1CCN(CC(=O)Nc2ccc(-c3cccc4c(=O)cc(N5CCOCC5)oc34)c3sc4ccccc4c23)CC1, the Potency is reported as 5.62 µM (active). For O=C(O)c1ccc(O)c2ncc(N3CCOCC3)cc12, the Potency was 28.2 µM (active). Molecule CCC(=O)N1CCN(c2ccc(-n3c(=O)ccc4cnc5ccc(-c6cnc7ccccc7c6)cc5c43)cc2C(F)(F)F)CC1 has an activity change, negative = inhibition of -91.2% [at 27.1 µM]. Work on CNCc1ccc(-c2[nH]c3cc(F)cc4c3c2CCNC4=O)cc1 yielded an activity change, negative = inhibition of -28.3%. For C=CCn1c(=O)c2cnc(Nc3ccc(N4CCN(C)CC4)cc3)nc2n1-c1cccc(C(C)(C)O)n1, the Potency was 1.41 µM (active). In the case of COc1ncc(-c2ccc3nccc(-c4ccnnc4)c3c2)cc1NS(=O)(=O)c1ccc(F)cc1F, the Potency is reported as 2.51 µM (active). With CCC(C)(Oc1ccc(C2(c3ccc(OC(C)(CC)C(=O)O)cc3)CCCCC2)cc1)C(=O)O (stereo not drawn) the Potency was “inactive”. For COc1cc(C)c(Sc2cnc(NC(=O)c3ccc(CNC(C)C(C)(C)C)cc3)s2)cc1C(=O)N1CCN(C(C)=O)CC1 (stereo not drawn), the Potency was 12.6 µM (active). In the case of COc1ccc(CC2SC(=O)NC2=O)cc1C(=O)NCc1ccc(C(F)(F)F)cc1 (stereo not drawn), the activity change, negative = inhibition is reported as -1.76%. For Cc1c(C(=O)Nc2ccc(N3C[C@@H](C)O[C@@H](C)C3)nc2)cccc1-c1ccc(OC(F)(F)F)cc1, the Potency was “inactive and 12.6 µM (active)”. For O=C1[C@H](Cc2ccc(O)cc2)N2C(=O)CCN(C(=O)NCc3ccccc3)[C@H]2CN1Cc1cccc2ccccc12, the activity change, negative = inhibition was -93.3%. For Cc1cc(SCc2sc(-c3ccc(C(F)(F)F)cc3)nc2C)ccc1OCC(=O)O, the Potency was “inactive”. For CS(=O)(=O)c1ccc(C(=O)Nc2ccc(Cl)c(-c3ccccn3)c2)c(Cl)c1, the activity change, negative = inhibition was -12.8% and -5.84%. In the case of CC(C)(C)c1cc(C(=O)O)c(NC(=O)Nc2ccc3[nH]ncc3c2)s1, the Potency is reported as “inactive”. With CN1C(=O)C(Cc2c[nH]c3ccccc23)NC1=S (stereo not drawn) the Potency was “inactive”. In the case of CC(C)CC(=O)Nc1n[nH]c2c1CN(C(=O)C1CCN(C)CC1)C2(C)C, the Potency is reported as 5.62 µM (active). For CCOC(=O)c1c(C(C#N)=CN)c2ccc(Cl)c(Cl)c2n1C, the activity change, negative = inhibition was -10.2%. For COc1ccc2c(c1)CC[C@@H](CN(C)CC(=O)O)[C@H]2c1ccccc1, the Potency was “inactive”. With CCN(CC)c1ccc(C(=C2C=CC(=[N+](CC)CC)C=C2)c2cc(S(=O)(=O)O)ccc2S(=O)(=O)[O-])cc1 the Potency was “inactive”. COc1c(C)cnc(Cn2cnc3c(Cl)nc(N)nc32)c1C showed an activity change, negative = inhibition of -96.5%. In the case of Cn1c(NCCN(CCO)CCCc2ccc([N+](=O)[O-])cc2)cc(=O)n(C)c1=O, the activity change, negative = inhibition is reported as -16.7% and 1.27%. In the case of NC(CO)C(=O)NNCc1ccc(O)c(O)c1O (stereo not drawn), the Potency is reported as “inactive”. With CCN(CC)C(=O)c1ccc(C2=CC3(CCNCC3)Oc3cccc(O)c32)cc1 the activity change, negative = inhibition was -22.9%. With S=C(SSC(=S)N1CCCCC1)N1CCCCC1 the Potency was 1.12 µM (active). In the case of CCc1cc(Nc2nccc(-c3c(-c4ccc(OC)c(C(=O)Nc5c(F)cccc5F)c4)nc4ccccn34)n2)c(OC)cc1N1CCC(N2CCN(S(C)(=O)=O)CC2)CC1, the Potency is reported as “inactive”. Work on c1ccc(-c2nn3c(c2-c2ccnc4cc(OCCN5CCOCC5)ccc24)CCC3)nc1 yielded an activity change, negative = inhibition of 3.16%. With c1ccc2c(CCNc3ccc(Nc4ccncc4)cc3)c[nH]c2c1 the Potency was 8.91 µM (active). In the case of COc1cc2nc(N3CCCN(C)CC3)nc(NC3CCN(Cc4ccccc4)CC3)c2cc1OC, the Potency is reported as 3.16 µM (active). With CC(C)[C@H]1C(=O)N[C@H](CO)Cc2c[nH]c3cccc(c23)N1C the Potency was “inactive”. For CN(NC(=O)CC(=O)NN(C)C(=S)c1ccccc1)C(=S)c1ccccc1, the activity change, negative = inhibition was -97.7%. In the case of CN(C)CCCN=c1c2ccccc2n(C)c2[nH]c(=O)n(C)c(=O)c12, the Potency is reported as 31.6 µM (active). For Cc1ccnc(NS(=O)(=O)c2ccc(NC(=O)Nc3ccc(S(=O)(=O)Nc4nccc(C)n4)cc3)cc2)n1, the activity change, negative = inhibition was -16.3%. For O=C(Nc1cc(Cl)cc2c1[nH]c1cnccc12)c1cccnc1, the activity change, negative = inhibition was -24.6% [at 27.1 µM]. With COc1cc(OC2CCN(C)CC2)ccc1Nc1ncc2c(n1)n(C1CCCC1)c(=O)n2C the Potency was 28.2 µM (active). In the case of NCCS, the Potency is reported as “inactive”. For Cc1ccc(C(=O)N(CCCN)[C@@H](c2nc3cc(Cl)ccc3c(=O)n2Cc2ccccc2)C(C)C)cc1, the activity change, negative = inhibition was -95.6%. In the case of CCc1cncnc1N1CCN(Cc2nc3ccc(C(F)(F)F)cc3[nH]2)CC1, the Potency is reported as 28.2 µM (active).
Potency is the fitted concentration of half-maximal effect.
